{"source": "PubChem BioAssay AID1839", "about": "(Johns Hopkins Ion Channel Center, 2009)", "note": "Screen size: about 2,400 compounds; about 220 (9.2%) were called active.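 The calls were made as follows: active = signal change above the mean of dofetilide-free buffer controls plus 3 SD, so a positive margin; inactive = the rest.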 The entries come from a sample that favours actives as a whole.", "data": [{"assay": "nonspecific flux effects in parental CHO-K1, confirmation, counter-screen for hERG block protection project, cell-based, CHO-K1 parental line, FluxOR thallium flux (AID 1839);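 also: compounds applied alone with no dofetilide to cells lacking hERG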", "settings": "CHO-K1 parental cells, FluxOR thallium flux fluorescence; at 10 µM", "values": [{"compound": "Cc1cccc(/C=N/n2c(COc3ccccc3)n[nH]c2=S)c1", "signal change vs control minus 3*SD hit threshold (margin above threshold, higher = more increase)": "-23.1% (inactive)"}, {"compound": "CCC1=NN(C(=O)c2ccc(Cl)cc2)C(O)(c2ccc(C)cc2)C1", "note": "(stereo unspecified)", "signal change vs control minus 3*SD hit threshold (margin above threshold, higher = more increase)": "-25.9% (inactive)"}, {"compound": "O=C(NC(=S)Nc1ccc(N2CCOCC2)c(Cl)c1)c1sc2ccccc2c1Cl", "signal change vs control minus 3*SD hit threshold (margin above threshold, higher = more increase)": "-3.9% (inactive)"}, {"compound": "COc1ccc2nc(/N=C/c3c(C)[nH]n(-c4ccc(C)cc4)c3=O)sc2c1", "signal change vs control minus 3*SD hit threshold (margin above threshold, higher = more increase)": "62.6% (active)"}, {"compound": "O=C(COc1ccc2ccccc2c1)NNC(=O)C(=O)Nc1ccccc1", "signal change vs control minus 3*SD hit threshold (margin above threshold, higher = more increase)": "15.8% (active)"}, {"compound": "COc1ccc(C2N=C(c3ccccc3)C(C)(C)N2O)cc1", "note": "(stereo unspecified)", "signal change vs control minus 3*SD hit threshold (margin above threshold, higher = more increase)": "-23.4% (inactive)"}, {"compound": "Cc1ccc(-c2nc3c(Cl)cc(Cl)cc3c(=O)n2O)cc1", "signal change vs control minus 3*SD hit threshold (margin above threshold, higher = more increase)": "65.6% (active)"}, {"compound": "Cc1sc2nc(C(C)C)nc(SCC(=O)NCc3ccco3)c2c1C", "signal change vs control minus 3*SD hit threshold (margin above threshold, higher = more increase)": "-12.6% (inactive)"}, {"compound": "S=c1nc(-c2ccc(Br)cc2)[nH]c2ccccc12", "signal change vs control minus 3*SD hit threshold (margin above threshold, higher = more increase)": "53.6% (active)"}, {"compound": "CCOC(=O)c1c(C)[nH]c(C)c1S(=O)(=O)N1CCCCC1", "signal change vs control minus 3*SD hit threshold (margin above threshold, higher = more increase)": "-27.3% (inactive)"}, {"compound": "Cc1cc2[nH]c(=O)c(=O)[nH]c2cc1S(=O)(=O)N1CCN(c2cccc(C)c2C)CC1", "signal change vs control minus 3*SD hit threshold (margin above threshold, higher = more increase)": "-25% (inactive)"}, {"compound": "C=CCn1c(SCC(N)=O)nc2scc(-c3ccc(C)o3)c2c1=O", "signal change vs control minus 3*SD hit threshold (margin above threshold, higher = more increase)": "-20.7% (inactive)"}, {"compound": "O=C(CSc1nc(N2CCCCC2)nc(N2CCCCC2)n1)c1ccccc1", "signal change vs control minus 3*SD hit threshold (margin above threshold, higher = more increase)": "-13.7% (inactive)"}, {"compound": "COc1ccc(C(=O)N(CN2CCCC2=O)c2ccc(C)cc2)cc1", "signal change vs control minus 3*SD hit threshold (margin above threshold, higher = more increase)": "-4.3% (inactive)"}, {"compound": "COc1cccc2sc(Nc3nnc(-c4ccc(F)cc4)o3)nc12", "signal change vs control minus 3*SD hit threshold (margin above threshold, higher = more increase)": "13.1% (active)"}, {"compound": "Oc1c(Cl)cc(Cl)cc1C=Nc1ccc(Br)cc1", "signal change vs control minus 3*SD hit threshold (margin above threshold, higher = more increase)": "12.8% (active)"}, {"compound": "CC12CCC(C(=O)OC3CCCCC3)(OC1=O)C2(C)C", "note": "(stereo unspecified)", "signal change vs control minus 3*SD hit threshold (margin above threshold, higher = more increase)": "-36.3% (inactive)"}, {"compound": "c1ccc(SSc2ccccn2)nc1", "signal change vs control minus 3*SD hit threshold (margin above threshold, higher = more increase)": "-36.9% (inactive)"}, {"compound": "CC1=CCC[C@@H]2[C@@](C)(CC/C(C)=C/C(=O)O)[C@H](C)CC[C@@]12C", "signal change vs control minus 3*SD hit threshold (margin above threshold, higher = more increase)": "7.9% (active)"}, {"compound": "O=C(NC(=S)Nc1nc2ccccc2s1)c1cccs1", "signal change vs control minus 3*SD hit threshold (margin above threshold, higher = more increase)": "-8.5% (inactive)"}, {"compound": "COC(=O)c1sc(NC(=S)NC(=O)c2ccc(C)cc2)nc1C", "signal change vs control minus 3*SD hit threshold (margin above threshold, higher = more increase)": "-19.1% (inactive)"}, {"compound": "CCNC(=S)Nc1scc(-c2ccccc2)c1C(=O)OCC", "signal change vs control minus 3*SD hit threshold (margin above threshold, higher = more increase)": "-20.8% (inactive)"}, {"compound": "CCNC(=S)N/N=C1\\C(=O)c2cccc3cccc1c23", "signal change vs control minus 3*SD hit threshold (margin above threshold, higher = more increase)": "-16.8% (inactive)"}, {"compound": "Cc1cccc(/N=C/c2sc3ccccc3c2O)n1", "signal change vs control minus 3*SD hit threshold (margin above threshold, higher = more increase)": "-19.2% (inactive)"}, {"compound": "Cc1csc2ncc(C(=O)N3c4ccccc4CC3C)c(=O)n12", "note": "(stereo unspecified)", "signal change vs control minus 3*SD hit threshold (margin above threshold, higher = more increase)": "-16.4% (inactive)"}, {"compound": "CC(C)(C)c1ccc(C(=O)NC(=S)N2CCCC2)cc1", "signal change vs control minus 3*SD hit threshold (margin above threshold, higher = more increase)": "-17.2% (inactive)"}, {"compound": "COC(=O)c1ccc(C(=O)NC(=S)Nc2nc3c(s2)CCCC3)cc1", "signal change vs control minus 3*SD hit threshold (margin above threshold, higher = more increase)": "2% (active)"}, {"compound": "O=S(=O)(NC(=S)NC1CCCCC1)c1ccc(Cl)cc1", "signal change vs control minus 3*SD hit threshold (margin above threshold, higher = more increase)": "-16.4% (inactive)"}, {"compound": "Cc1ccccc1OCC(=O)N=Nc1c(O)n(C)c2ccccc12", "signal change vs control minus 3*SD hit threshold (margin above threshold, higher = more increase)": "-17.7% (inactive)"}, {"compound": "O=c1c2ccccc2[nH]c(=S)n1CCC1=CCCCC1", "signal change vs control minus 3*SD hit threshold (margin above threshold, higher = more increase)": "3% (active)"}, {"compound": "O=C(NN=C1c2ccccc2-c2ccccc21)c1ccccc1", "signal change vs control minus 3*SD hit threshold (margin above threshold, higher = more increase)": "-27.5% (inactive)"}]}]}
